The values below come from PubChem BioAssay (NCATS).

Calls of active or inactive are those of the source. The call rests on the fitted dose curve; in most records, active means well fitted curve in the direction sought with a large enough effect; inconclusive means small, poorly fitted or top-dose-only effect, or effect the other way, or another doubt; inactive means no such curve, though single readings can be large or run the other way.

This experiment in a line: Inducers of the Endoplasmic Reticulum Stress Response (ERSR) in human glioma: Validation (AID 504836). The following applies: human glioma cells, ER stress response reporter; series mostly up to 38.3 µM. In short, it runs like this:
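Stably transfected U87-MG glioma cells carrying a GRP78-based luciferase sensor; 16 h compound incubation. Luminescence end-point read 10 min after Bright-Glo addition at room temperature.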
As for `CCN(Cc1ccncc1)C(=O)C(CO)c1ccccc1` (stereo not given), the compound was called inactive.
Under `FC(F)(F)c1ccccc1-n1ccnc1` stands “inactive”; under `NC(Cc1ccc(Cl)cc1)C(=O)O` (stereo not given), “inactive”.
Regarding `OCCN1CCN(CC/C=C2/c3ccccc3Sc3ccc(C(F)(F)F)cc32)CC1`, the call was inactive.
`C=CC(N)CCC(=O)O` (stereo not given): the compound was called inactive.
The entry for `CO[C@@]1(NC(=O)CSCC#N)C(=O)N2C(C(=O)O)=C(CSc3nnnn3C)CS[C@@H]21` is “inactive”; for `CC(=O)Oc1cc(C(C)C)c(OCCN(C)C)cc1C` it is “inactive”.
The entry for `C[C@@H](O)[C@H]1C(=O)N2C(C(=O)O)=C(SCCN=CN)C[C@H]12` is “inactive”.
Under `O=C(O)CN(CCN(CC(=O)O)CC(=O)O)CCN(CC(=O)O)CC(=O)O` stands “inactive”; under `CCN(CC)C(C)CN1c2ccccc2Sc2ccccc21` (stereo not given), “inactive”.
